Results from PubChem BioAssay (NCATS).
The other results are listed elsewhere or left out. Active and inactive are the calls of the source. Calls follow the shape of the dose curve; as a rule, active = well fitted inhibition curve with a large enough effect; inconclusive = small, poorly fitted or top-dose-only effect, or another doubt; inactive = no such curve, though single readings can be large or run the other way.

Biological target: Vitamin D3 receptor (Homo sapiens) (UniProt P11473)
Assay: qHTS for Inhibitors of the vitamin D receptor (VDR): Hit Validation using a Fluorescein Assay (AID 602200)
Details: VDR-coactivator binding, fluorescein fluorescence polarization
Description: The vitamin D receptor (VDR) is a ligand-activated transcription factor and is partially responsible for the regulation of the endocrine system. This includes the transcriptional regulation of genes involved in the production of the parathyroid hormone (PTH) and the regulation of the blood calcium level. High levels of PHT can cause hypercalcemia in the case of primary and tertiary hyperparathyroidism. The VDR-mediated gene regulation, activated by its ligand 1,25-dihydroxyvitamin D3 (1,25-(OH)2D3), is governed by the recruitment of coactivators. Our hypothesis is that small molecules, with the ability to inhibit the interaction between VDR and certain coactivators, are able to selectively modulate VDR-mediated transcription. Our long term objective is the application these VDR-coactivator inhibitors to study the role of VDR-coactivator binding for specific VDR regulated genes. Ultimately, these molecules can be developed into new treatments for hypercalcemic hyperparathyroidism. No small molecule or non-peptide inhibitors are known for the VDR-coactivator interaction.
In a collaboration between the University of Wisconsin, Milwaukee and the NIH Chemical Genomics Center (NCGC) a HTS-compatible enzymatic assay was developed. The assay uses fluorescence polarization as its read-out to measure the inhibition between VDR and coregulator peptide SRC2-3 exerted by small molecules. This assay was used to screen the NIH Molecular Libraries Small Molecule Repository (MLSMR). The HTS assay detects polarization at 665 nm emitted by the Alexa Fluor 647 dye. This validation assay measures polarization of fluorescein emission at 521 nm
NIH Chemical Genomics Center [NCGC]
NIH Molecular Libraries Probe Centers Network [MLPCN]
Assay Submitter (PI): Alexander Arnold, University of Wilwaukee
Four microliter of either 1.5 uM VDR-LBD, 5 uM LG19078, and 5 nM SRC2-3 Fluorescein (all final concentrations) in columns 1, 2, and 5 to 48 or 5 nM SRC2-3 Fluorescein in columns 3 and 4 are dispensed into black medium-binding solid bottom Greiner plates. Both solutions are kept at 4 deg C and protected from light and dispensed using a Kalypsys dispenser. Then 23 nl of compounds and controls are added with Kalypsys pintool. […] Plate is centrifuged at 1000 RPM for 15 seconds to remove any residual bubbles. The plate is then incubate at ambient room temperature for 2 hours. It is then read on the Envision for a fluorescent polarization read-out (Ex 495 nm/Em 520 nm)
Potency is read from the fitted curve at half-maximal effect.

Sequence of Vitamin D3 receptor (Homo sapiens) (P11473 whole entry, looked up): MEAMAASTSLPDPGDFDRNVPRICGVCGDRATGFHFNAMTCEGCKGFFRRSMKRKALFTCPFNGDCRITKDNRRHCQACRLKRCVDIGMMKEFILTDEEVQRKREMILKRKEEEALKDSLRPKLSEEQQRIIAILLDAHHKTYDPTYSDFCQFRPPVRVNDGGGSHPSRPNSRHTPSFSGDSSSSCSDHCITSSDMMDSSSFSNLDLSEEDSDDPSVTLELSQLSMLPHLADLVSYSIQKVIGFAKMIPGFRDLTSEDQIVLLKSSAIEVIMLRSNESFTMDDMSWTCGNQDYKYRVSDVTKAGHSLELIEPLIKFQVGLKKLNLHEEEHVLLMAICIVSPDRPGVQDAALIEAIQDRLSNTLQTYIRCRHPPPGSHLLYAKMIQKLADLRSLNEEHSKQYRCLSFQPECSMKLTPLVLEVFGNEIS

Potency, active:
O=C(/C=C/c1ccc(Cl)c([N+](=O)[O-])c1)c1cccnc1 2.51 µM
Cc1cc(C)nc(S/C=C/C(=O)c2ccccc2)n1 3.55 µM
O=C1C=C(c2ccc(Cl)cc2)C(=O)N1Nc1ccccc1 1.78 µM
CCOc1ccc(N(Cc2ccccc2)C(=O)c2nc(S(C)(=O)=O)ncc2Cl)cc1 3.55 µM
O=C(Nc1ccccc1)c1nnsc1S(=O)(=O)c1ccc(Cl)cc1 7.08 µM
CC(=O)N1CC[n+]2c(-c3ccc([N+](=O)[O-])cc3)csc21 3.98 µM
CC(=O)N(C1=C(Cl)C(=O)c2ccccc2C1=O)c1ccc(C(=O)O)cc1 2.82 µM
COc1ccc(OCc2nnc3n2N=C(c2ccccc2)C(CC(=O)O)S3)cc1 (stereo not given) 1.12 µM
O=C(Nc1nc(-c2ccncc2)cs1)C1COc2ccccc2O1 (stereo not given) 3.16 µM
Cc1cccc(Oc2c([N+](=O)[O-])c(=O)n(C)c3ccccc23)c1 20 µM
Cc1ccc(-c2nc3ccccn3c2Nc2c(C)cccc2C)o1 28.2 µM
COC(=O)c1sc(-c2ccc(C(C)(C)C)cc2)cc1NC(=O)/C=C/C(=O)O 14.1 µM
O=C(/C=C/c1ccccc1)c1ccccc1O 14.1 µM
C[C@@H](NC(=O)OC(C)(C)C)c1nnc(S(=O)(=O)Cc2ccccc2)o1 17.8 µM
CCCCS(=O)(=O)c1oc(-c2cccs2)nc1S(=O)(=O)c1ccccc1 3.16 µM
c1ccc2c(C[n+]3csc4ccccc43)cccc2c1 7.08 µM
Cc1ccc(O)c(NC(=O)CCS(=O)(=O)c2nc(-c3ccc4c(c3)OCO4)cc(C(F)(F)F)n2)c1 6.31 µM
O=c1[nH]c(/C=C\c2cccc(C(F)(F)F)c2)nc(O)c1[N+](=O)[O-] 10 µM
CCOC(=O)c1sc(=S)n2c1[nH]c(=O)c1ccc(C(=O)OC)cc12 6.31 µM
CC1CCN(C(=S)c2ccc(-c3ccc(Cl)cc3Cl)o2)CC1 25.1 µM
